A short description of the assay: NCI Yeast Anticancer Drug Screen. Data for the sgs1 strain (AID 173).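 Note: 0% = growth of vehicle-only control cultures.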 As to conditions: S. cerevisiae sgs1 mutant, hits give high values. The method, then:
Growth inhibition of yeast strains with defined genetic alterations is measured as a screen for potential anti-cancer activity. Selected strains with alterations in DNA damage repair or cell cycle control were exposed to compounds and growth inhibition was measured relative to vehicle treated controls. The strain used in this assay is sgs1

Molecules are shown by their SMILES. This is part of a sample that, as a whole, favours compounds with a hit. Of some 79,000 tested, about 15% had one in any assay. Values without a mark were called inactive. Activity calls are given as the source filed them. Cut-off read from the data, not from the text of the source: active = growth inhibition above about 70%; inactive = the rest.

As for `Cn1cnc(N)c1C(=N)[Se]`, the growth inhibition was 2% (at 1.2 µM); -1% (at 3.7 µM); 40% (at 11.0 µM); 84% (active) (at 33.0 µM); 92% (active) (at 100.0 µM).

Take `N#Cc1cc(N(CCCl)CCCl)c([N+](=O)[O-])cc1[N+](=O)[O-]`: the growth inhibition is, setting by setting: (at 1.2 µM) 29%; (at 3.7 µM) 31%; (at 11.0 µM) 44%; (at 33.0 µM) 82% (active); (at 100.0 µM) 92% (active).

For `Nc1ccccc1C(=O)OCCc1ccccc1`, the growth inhibition by setting is: (at 1.2 µM) -38%; (at 3.7 µM) -32%; (at 11.0 µM) -32%; (at 33.0 µM) -28%; (at 100.0 µM) 94% (active).

With `CCC1(O)C(=O)OCc2c1cc1n(c2=O)Cc2cc3ccccc3nc2-1` (stereo not given), the growth inhibition was 1% (at 1.2 µM); 15% (at 3.7 µM); 23% (at 11.0 µM); 35% (at 33.0 µM); 48% (at 100.0 µM).

As for `CC(C)CC(NC(=O)C(N)C(C)C)C(=O)NC(CCCCN)C(=O)Nc1ccc(N(CCCl)CCCl)cc1` (stereo not given), the growth inhibition reads like this: (at 1.2 µM) -4%; (at 3.7 µM) 10%; (at 11.0 µM) 8%; (at 33.0 µM) -3%; (at 100.0 µM) 3%.

For the compound `CC[C@](O)(C(=O)O)c1cc2n(c(=O)c1CO)Cc1cc3ccccc3nc1-2`, the growth inhibition runs as follows: (at 1.2 µM) 17%; (at 3.7 µM) 64%; (at 11.0 µM) 92% (active); (at 33.0 µM) 95% (active); (at 100.0 µM) 97% (active).

Turning to `C[CH2][Sn]1([CH2]C)[O]C2C(O)OC(CO)C(O)C2[O]1` (stereo not given), the growth inhibition (at 1.2 µM) is -12%; the growth inhibition (at 3.7 µM) was -5%; the growth inhibition (at 11.0 µM) was -8%; the growth inhibition (at 33.0 µM) is 16%; the growth inhibition (at 100.0 µM) was 59%.

Regarding `c1c(N2CCOCC2)ssc1=[N+]1CCOCC1`, the growth inhibition runs as follows: (at 1.2 µM) 0%; (at 3.7 µM) 1%; (at 11.0 µM) 3%; (at 33.0 µM) 2%; (at 100.0 µM) -3%.
